High-throughput results (PubChem)
Most compounds without a hit are left out; they make up all but 10% or so of the library.
G9a block = blocks human histone lysine methyltransferase G9a. Q96KQ7. G9a H3K9 monomethylation, AlphaScreen, 2 h. Potency, µM (highest dose often 102 µM), hits mostly inhibitors. 8.8% of 350,000 active. AID 504332; also: nearly all actives have a fitted effect of over 75% in size
Target sequence (Q96KQ7 913-1193 limits assumed): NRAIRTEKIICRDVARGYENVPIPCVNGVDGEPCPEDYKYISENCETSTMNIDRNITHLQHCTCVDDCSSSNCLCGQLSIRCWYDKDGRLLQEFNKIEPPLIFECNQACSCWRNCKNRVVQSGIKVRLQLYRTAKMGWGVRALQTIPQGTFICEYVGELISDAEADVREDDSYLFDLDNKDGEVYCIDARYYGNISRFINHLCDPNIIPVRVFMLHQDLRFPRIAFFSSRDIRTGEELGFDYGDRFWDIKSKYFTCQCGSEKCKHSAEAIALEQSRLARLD
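Chemiluminescent proximity detection of H3K9 monomethylation, read after 10 min bead incubation in the dark. Reaction: 20 nM G9a, 500 nM biotin-H3K9 peptide, 20 uM SAM cofactor, 2 h, room temperature, following 15 min enzyme-compound preincubation.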
GLS inhibitor = inhibitors of human glutaminase (GLS); O94925; GLS enzymatic activity, qHTS titration; Potency, µM (titrated, usually from 45.5 µM), usual class: inhibitors; 0.21% of 410,000 active; AID 624170
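Read-out is an Amplex red fluorescence increase coupled through glutamate oxidase and HRP, measured before and after 30 min room-temperature incubation. hKGA is in 45 mM KH2PO4 (pH 8.2) with 0.02% Tween-20; glutamine added as 1mM solution.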
BAZ2B inh = BAZ2B (human) inhibition; AID 504333; Potency, µM (top dose mostly 114 µM), usual class: inhibitors; Q9UIF8; AlphaScreen BAZ2B-H3K14Ac peptide displacement; 4.4% of 360,000 active; also: nearly all actives have a fitted effect of over 60% in size
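Compounds, titrated to a top concentration of 110 uM, were incubated 30 min at room temperature with preformed BAZ2B/acetyl-K14 H3 peptide complex (50 nM each). Proximity signal was measured by AlphaScreen after 20 min with beads.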
JMJD2A Tudor inh = inhibitors of human JMJD2A Tudor domain | AlphaScreen JMJD2A-Tudor / H3K4me3 peptide binding | Potency, µM (highest dose often 114 µM), actives largely listed as inhibitors | O75164 | 4.4% of 390,000 active; also: nearly all actives have a fitted effect of over 50% in size
HP1b binding inh = blocks HP1-beta chromodomain binding to methylated histone tails; P83916; AlphaScreen HP1-beta / biotin-H3K9me3 peptide binding; Potency, µM (highest dose often 114 µM), hits mostly inhibitors; 0.56% of 390,000 active; AID 540317; also: nearly all actives have a fitted effect of over 70% in size
Target sequence (P83916 whole entry, looked up): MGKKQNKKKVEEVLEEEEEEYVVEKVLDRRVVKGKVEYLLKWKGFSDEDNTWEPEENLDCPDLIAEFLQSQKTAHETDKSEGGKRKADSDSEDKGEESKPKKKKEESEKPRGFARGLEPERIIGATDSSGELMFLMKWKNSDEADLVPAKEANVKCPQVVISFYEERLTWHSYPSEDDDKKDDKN
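HP1-beta protein (50 nM final) preincubated 30 min at room temperature with biotinylated H3(1-18)K9me3 peptide (50 nM) in PBS pH 7.4, 0.01% Tween-20, then compound added for 30 min. AlphaScreen streptavidin donor/nickel chelate acceptor beads (10 ug/mL final), 30 min dark, luminescence read.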
A number is an active result; - = inactive; ? = inconclusive; . = no result shown; ! = repeats disagree; [ ] = remark or other dose. Calls follow the shape of the dose curve; as a rule, active = well fitted curve in the direction sought with a large enough effect; inconclusive = small, poorly fitted or top-dose-only effect, or another doubt; inactive = no such curve, though single readings can be large; an effect the other way counts as inactive or inconclusive.

SMILES	G9a block	GLS inhibitor	BAZ2B inh	JMJD2A Tudor inh	HP1b binding inh
COCCCNC(=O)C[C@H]1C[C@H](C(=O)N2CCCCC2)[C@@]2(CCc3ccccc3)c3[nH]c4cc(-c5ccco5)ccc4c3CCN2C1=O	.	-	.	44.7µM	?
CCC(CC)C(=O)Nc1ccccc1C(=O)OCc1cc(=O)n2nc(C3CCCCC3)sc2n1	-	-	-	-	-
O=C(NS(=O)(=O)Oc1ccc(Cl)cc1)OC[C@@H]1CCCN2CCCC[C@H]12	-	-	-	-	-
CCOc1ccc(Nc2sc(C(=O)c3ccc4c(c3)OCO4)c(N)c2S(=O)(=O)c2ccc(C)cc2)cc1	-	-	-	-	-
CC(C)Oc1ccccc1-c1nc(SCC(=O)c2ccc(F)cc2)n[nH]1	-	-	-	-	-
Cc1ccc(C(=O)CC(C(=O)O)c2cn(CCC#N)c3ccccc23)cc1 (stereo unspecified)	?	-	-	50µM	?
O=C(NCC1CCCO1)C(=O)N/N=C/c1ccc(O)c(Cl)c1 (stereo unspecified)	-	-	-	-	-
CC1=C(C)C(c2ccccc2)NC(=S)N1 (stereo unspecified)	?	-	-	-	-
Cc1nnc(N/N=C\c2ccc(-c3cccc(C(=O)O)c3)o2)n1N	39.8µM	-	79.4µM	25.1µM	-
CN(CCc1ccccn1)C(=O)CC1C(=O)NCCN1Cc1ccc(-c2ccccc2)cc1 (stereo unspecified)	56µM	-	-	-	-
C[N+](C)(C)CCOP(=O)(O)OP(=O)([O-])OC[C@H]1O[C@@H](n2ccc(N)nc2=O)[C@H](O)[C@@H]1O	10µM!	-	-	-	-
CC1CCN(c2ccc(C(=O)O)cc2N)CC1	79.4µM	-	50.1µM	-	-
CCOC(=O)c1c(NC(=O)c2ccc(OC)c(OC)c2)sc2c1CCCCC2	8.9µM	-	-	-	-
COc1ccc(N2CCN(C3CCCN(S(=O)(=O)c4ccccc4)C3)CC2)cc1 (stereo unspecified)	.	-	70.8µM	?	?
Cc1cc(C)cc(-n2ccn(Cc3ccccc3C)c(=O)c2=O)c1	-	-	-	-	-
COc1ccc(S(=O)(=O)N(Cc2nc(-c3ccc(Cl)cc3)no2)C2CCCCC2)cc1	-	-	-	-	-
CC(C(=O)O)N1C(=O)/C(=C/c2cccn2C)SC1=S (stereo unspecified)	?	-	-	-	?
Cc1ccc(C(C)C)c(OCC(=O)Nc2ccc(N3CCOCC3)cc2N2CCOCC2)c1	25µM	-	-	-	-
CCCOc1ccccc1N1C(=O)CC(N(O)c2ccccc2)C1=O (stereo unspecified)	.	1.1µM	-	-	-
CCc1ccc(NC(=O)C(=O)NCC(c2cccnc2)N2CCN(C)CC2)cc1 (stereo unspecified)	15.8µM	-	44.7µM	56.2µM	-
NS(=O)(=O)c1ccc(S(=O)(=O)N2CCCC(c3ccccc3)C2)cc1 (stereo unspecified)	.	-	.	.	.
CCOC(=O)c1ccc(NC(=O)c2nn(C)c3c2COc2ccccc2-3)cc1	14µM	-	?	?	-
COc1ccc(S(=O)(=O)N2CCN(Cc3cc(OC)c(OC)c(OC)c3)CC2)cc1	.	-	?	3.2µM	?
COCCNC(=O)c1ccc(C)c(S(=O)(=O)Nc2ccc(C)cc2)c1	79µM	-	-	-	-
O=C1/C(=C/c2cccs2)SC(=S)N1c1cccc(O)c1	?	-	?	16µM	-
SMILES	G9a block	GLS inhibitor	BAZ2B inh	JMJD2A Tudor inh	HP1b binding inh
O=C(NCc1ccccn1)[C@@H]1CCCN1C(=O)[C@@H]1CCCN1C(=O)c1ccc(Cl)cc1	.	-	.	.	.
Oc1ccccc1-c1n[nH]c(=S)n1Cc1ccco1	?	-	-	5.6µM	-
COc1cccc(-c2ccc3ncnc(Nc4ccccc4)c3c2)c1	-[0.501 µM]	.	.	.	.
Nc1nc(-c2ccccn2)nc(N)c1Cc1ccccc1F	-	-	6.3µM	?	-
O=C(/C=C/c1cccs1)NC(=S)NNC(=O)c1ccccc1O	10µM	-	?	79.4µM	-
COc1cccc(C2C(C#N)=C(N)Oc3cc(C)n(Cc4ccccn4)c(=O)c32)c1OC (stereo unspecified)	-[2.33 µM]	-	-	-	-
COc1ccc(OC)c(C(=O)C(=O)c2cc(OC)ccc2OC)c1	.	-	.	-	-
COC(=O)c1cc(C)sc1NC(=O)CSc1ncccn1	10µM	-	-	-	-
Cc1ccc(N(C)C(=O)Cn2cnc3onc(-c4ccc(F)cc4)c3c2=O)cc1C	-	-	-	-	-
COc1cccc(C(=O)N(Cc2ccc(N(C)C)cc2)Cc2ccco2)c1	13µM	-	22µM	40µM	?
Cc1sc2nc(CSc3nnnn3-c3ccc(Cl)cc3)[nH]c(=O)c2c1C	?	-	-	-	-
CC(/C=N/n1c(-c2cccnc2)n[nH]c1=S)=C\c1ccccc1	0.891µM	?	?	20µM	-
Cc1nc2cc(C(=O)OCC(=O)Nc3cccc(Cl)c3)ccc2n1-c1ccccc1	50.1µM	-	-	-	-
CC(=O)N(/N=C1\Sc2ccccc2C1=O)c1cccc(C)c1	?	-	40µM	-	-
COc1cccc(C(=O)N2CCN(C(=O)Cc3ccccc3)CC2)c1	-	-	-	-	-
CCOc1ccc(S(=O)(=O)N2CCN(C(=O)CCOc3ccccc3C)CC2)cc1	13µM	-	-	-	-
COC(=O)CN1C(=O)CSc2ccc(S(=O)(=O)Nc3cccc(Cl)c3C)cc21	-	-	-	-	-
Cc1nc(NCCc2ccccc2)c2oc3ccccc3c2n1	79µM	-	?	-	-
Cc1oc(-c2ccc(Cl)cc2)cc1C(=O)/C(C#N)=C/Nc1cccc(OC(F)(F)F)c1	50.1µM	-	-	-	-
CC(=O)Nc1ccc(CCCCc2ccc(NC(C)=O)cc2)cc1	.	-	.	-	-
CNC(=O)c1cc2cc(OC)ccc2oc1=N	56.2µM	-	-	-	-
O=C(COC(=O)/C=C/c1ccco1)Nc1ncc(Cl)cc1Cl	?	-	50.1µM	?	-
CCC(=O)N(CC)C1=C(O)c2ccccc2C(=O)C1=O	1µM	-	45µM	5.6µM	?
Cc1cccn2cc(CNS(=O)(=O)c3ccc4ccccc4c3)nc12	.	-	?	-	-
CC(C)(C)C(=O)CN1CCN(C2c3ccccc3-c3ccccc32)CC1	50µM	-	-	-	-
CN1CCc2c(sc3c2C(=O)NC(c2cn(Cc4ccccc4)c4ccccc24)N3)C1 (stereo unspecified)	?	?	45µM	40µM	?
N#CC1=C(N)Oc2c(oc(CO)cc2=O)C1c1ccsc1 (stereo unspecified)	32µM	-	50µM	-	-
COC(=O)CCCC1=CC2=C(c3ccccc3)C(=O)C(C)(OC(=O)C3CCCC3)C(=O)C2=CN1Cc1ccc2c(c1)OCO2 (stereo unspecified)	-[12.7 µM]	-	?	?	-
